Screens as filed in PubChem.
An excerpt weighted towards active compounds, which were near 4.3% of everything screened.
DRD3 antagonist: qHTS of D3 Dopamine Receptor Antagonist: qHTS | D(3) dopamine receptor (Homo sapiens), P35462 | D3R cells, DiscoveRx beta-arrestin luminescence, antagonist mode; hits give low values | max response, negative = inhibition, % | 360,000 compounds, 2.5% hits; in the data active = max response below about -50%; inconclusive = no clear call, values can overlap the other calls; also: % is scaled to controls: 0 for no effect and ±100 for the full control effect
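Cells expressing the human receptor were seeded at 1500 cells/well, incubated overnight at 37 degrees C in 5% CO2, then exposed to library compounds with dopamine controls for 90 minutes at 37 degrees C before luminescent detection.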
GLP-1R agonist: qHTS of GLP-1 Receptor Agonists | Glucagon-like peptide 1 receptor (Homo sapiens), P43220 | HEK293 GLP-1R CRE-luciferase, luminescence, 4-6 h; cells express a hypersensitive GLP-1R form | Potency, µM (highest dose often 45.6 µM), for inactives: at the highest dose activation, usual class: activators | 380,000 compounds, 0.007% hits | AID 624172, 2012; also: potency is read from the fitted curve at half-maximal effect; % of control where 0% means no effect
Target sequence (P43220 whole entry, looked up): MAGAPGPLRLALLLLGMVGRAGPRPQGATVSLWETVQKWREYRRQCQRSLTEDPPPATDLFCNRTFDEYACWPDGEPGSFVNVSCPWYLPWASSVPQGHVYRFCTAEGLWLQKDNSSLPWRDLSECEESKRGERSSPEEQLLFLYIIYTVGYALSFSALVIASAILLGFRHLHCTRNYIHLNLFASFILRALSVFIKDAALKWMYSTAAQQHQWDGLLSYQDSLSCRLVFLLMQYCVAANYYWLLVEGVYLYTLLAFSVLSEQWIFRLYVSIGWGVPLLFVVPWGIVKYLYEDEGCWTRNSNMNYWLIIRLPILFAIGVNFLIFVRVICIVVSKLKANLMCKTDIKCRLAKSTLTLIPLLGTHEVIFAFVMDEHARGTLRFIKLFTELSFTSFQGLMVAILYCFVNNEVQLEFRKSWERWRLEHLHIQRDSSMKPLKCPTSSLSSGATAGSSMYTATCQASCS
GLP1R inv ag: qHTS of GLP-1 Receptor Inverse Agonists (Inhibition Mode). AID 624417, 2012. 410,000 compounds, 1.6% hits. Glucagon-like peptide 1 receptor (Homo sapiens), P43220. Potency, µM (highest dose often 38.3 µM), for the others: at the top dose activity change, negative = inhibition, usual class: inhibitors. HEK293 GLP-1R CRE-luciferase, luminescence, 24 h; GLP-1R form is constitutively active; also: potency is read from the fitted curve at half-maximal effect; % is scaled to controls: 0 for no effect and ±100 for the full control effect; nearly all actives have a fitted effect of over 55% in size
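Inverse agonists were sought by their lowering of basal cAMP reporter luciferase output in HEK293 cells stably carrying constitutively active human GLP-1R, after 24 h compound treatment.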
D3 ag: qHTS of D3 Dopamine Receptor Agonist: qHTS; 410,000 compounds, 0.58% hits; max activation, %; D3R DiscoveRx beta-arrestin cells, luminescence, 90 min; D(3) dopamine receptor (Homo sapiens), P35462; in the data active = max activation above about 30%; also: 0% is about no effect
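Agonist mode: compounds and dopamine controls were applied to plated cells for 90 min at 37 degrees C after an overnight attachment at 1500 cells/well. Luminescent read-out followed 30 - 60 minutes at room temperature with DiscoveRx detection reagent.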
* hit, by the source's call. Unless noted, calls follow the shape of the dose curve; as a rule, active = well fitted curve in the direction sought with a large enough effect; inconclusive = small, poorly fitted or top-dose-only effect, or another doubt; inactive = no such curve, though single readings can be large; an effect the other way counts as inactive or inconclusive.

How did COC(=O)[C@@H]1[C@H]2C[C@H]3c4[nH]c5ccccc5c4CCN3C[C@@H]2CC[C@@H]1O do in these assays?
DRD3 antagonist: -78*; GLP-1R agonist: -6%; GLP1R inv ag: -24%; D3 ag: -80

How did Cc1ccc(NC(=O)COC(=O)C2CC3C=CC2C3)cc1S(=O)(=O)N1CCCCC1 (configuration not stated) do in these assays?
DRD3 antagonist: 1; GLP-1R agonist: 6%; GLP1R inv ag: inconclusive; D3 ag: 47*

Results for CN(C)C1(CNC(=O)C2CCN(S(=O)(=O)c3cc(Cl)ccc3Cl)CC2)CCCCC1 ?
DRD3 antagonist: -7; GLP-1R agonist: 7%; GLP1R inv ag: 10µM*; D3 ag: -21

What do the screens show for `CC(C)(C)OC(=O)NCCCCCNC(=O)c1nc[nH]c1C(=O)NCC(=O)OCc1ccccc1`?
DRD3 antagonist: 110; GLP-1R agonist: -13%; GLP1R inv ag: 11µM*; D3 ag: 27

How did CCOC(=O)C1(CCOc2ccccc2)CCN(Cc2cccc(OC)c2)CC1 do in these assays?
DRD3 antagonist: -21; GLP-1R agonist: 12%; GLP1R inv ag: 11µM*; D3 ag: -12

What do the screens show for `CC(OCCN1CCCC1)(c1ccc(F)cc1)c1ccc(F)cc1`?
DRD3 antagonist: -76*; GLP-1R agonist: -2%; GLP1R inv ag: 10µM*; D3 ag: -48

What do the screens show for `Clc1cccc(C2=NC(c3cccs3)=Nc3ccc(Br)cc3N2)c1`?
GLP1R inv ag: -20%; D3 ag: -12

How did Cc1cc(/C=C(\C#N)C(=O)NCc2cccs2)c(C)n1-c1ccccc1F do in these assays?
DRD3 antagonist: inconclusive; GLP-1R agonist: 7%; GLP1R inv ag: 2.8µM*; D3 ag: -10

What do the screens show for `C[C@H](CO)N1C[C@H](C)[C@@H](CN(C)Cc2cccnc2)Oc2cc(-c3cccnc3)ccc2S1(=O)=O`?
DRD3 antagonist: 7; GLP-1R agonist: 13%; GLP1R inv ag: 0%; D3 ag: 4

Results for CCOc1ccc(CCNC(=O)CCCc2nnc3n(CCCOC)c(=O)c4sccc4n23)cc1 ?
GLP1R inv ag: 13%; D3 ag: 13

How did CN(C)S(=O)(=O)c1ccc(C(=O)Nc2c(C(=O)Nc3ccc(F)cc3)oc3ccccc23)cc1 do in these assays?
GLP-1R agonist: 2%; GLP1R inv ag: 9%; D3 ag: 1

What do the screens show for `O=C(COC(=O)c1ccccc1)Nc1cccc(S(=O)(=O)NC2=NCCCCC2)c1`?
DRD3 antagonist: 20; GLP-1R agonist: 0%; GLP1R inv ag: 6%; D3 ag: -2

How did CCn1c(C(=O)O)c(CC(=O)NC2CCCCCC2)c2ccccc21 do in these assays?
DRD3 antagonist: -89*; GLP-1R agonist: 1%; GLP1R inv ag: 12%; D3 ag: 7

Results for O=C(O)c1cc([N+](=O)[O-])c(Sc2nc3ccccc3[nH]2)c([N+](=O)[O-])c1 ?
DRD3 antagonist: -8; GLP-1R agonist: -4%; GLP1R inv ag: 13%; D3 ag: 1

What do the screens show for `Cc1ccc(NC(=O)C2CCCN2S(=O)(=O)c2ccc3nc(-c4ccccc4)[nH]c3c2)cc1C` (configuration not stated)?
GLP1R inv ag: inconclusive; D3 ag: -10

How did CN1CCN(c2nc(-c3ccccc3)ncc2S(=O)(=O)c2ccccc2)CC1 do in these assays?
DRD3 antagonist: -79*; GLP-1R agonist: 10%; GLP1R inv ag: inconclusive; D3 ag: -38

How did COc1ccc(-c2nnc3ccc(SC)nn23)cc1 do in these assays?
DRD3 antagonist: -86*; GLP-1R agonist: 19%; GLP1R inv ag: 63%; D3 ag: 14

Results for CNC1C(O)C(OC2C(NC(=O)C(O)CN)CC(N)C(OC3OC(CN)C(O)C(O)C3O)C2O)OCC1(C)O (configuration not stated) ?
GLP-1R agonist: 0%

How did Cc1cc(Cl)c(OCCCSc2nc(C)cc(=O)[nH]2)c(Br)c1 do in these assays?
DRD3 antagonist: 20; GLP-1R agonist: 14%; GLP1R inv ag: 8%; D3 ag: 41*

How did O=C(NCCCN1CCN(c2ccccc2F)CC1)C1CCN(S(=O)(=O)N2CCOCC2)CC1 do in these assays?
DRD3 antagonist: inconclusive; GLP-1R agonist: -5%; GLP1R inv ag: 0%; D3 ag: 26

Results for CC(C)C[C@H](NC(=O)c1[nH]cnc1C(=O)Nc1ccc(CNC(=O)OC(C)(C)C)cc1)C(=O)OCc1ccccc1 ?
DRD3 antagonist: 26; GLP-1R agonist: -2%; GLP1R inv ag: inconclusive; D3 ag: -16

Results for Cc1ccc(C)c2sc(NC(=O)c3ccc(N4CCCCC4)c([N+](=O)[O-])c3)nc12 ?
DRD3 antagonist: -59*; GLP-1R agonist: -8%; GLP1R inv ag: 3%; D3 ag: 5
